This passage reports binding signal results from article PMC9911399, “Two distinct binding modes provide the RNA-binding protein RbFox with extraordinary sequence specificity”.

Numbering of substitutions follows the chain as printed; changes in the protein carry UniProt numbers. Whole data set: some 16,000 sequences, median “ka relative to ugcaugu” near 0.096, cut for the highest 2% near 0.35. Only a selection was taken, and the highest values are over-represented in it overall.

T1: RBFOX1 RRM RbFoxmut (Fox-RRM*) (Homo sapiens, UniProt Q9NWB1 109-208, R118D;E147R;N151S;E152T)
T1 sequence: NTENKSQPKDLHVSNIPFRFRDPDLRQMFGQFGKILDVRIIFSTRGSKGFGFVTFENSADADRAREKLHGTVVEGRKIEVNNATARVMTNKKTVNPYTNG

B1: UUAGCGG (DNA:RNA)
RNA: GGGAGACCGGAAUUCAGAUUGUCCUUAGCGGUUAAAUCCCGUCGUAGCCACCA
DNA 1: CAATCTGAATTCCGGTCTCCC
DNA 2: TGGTGGCTACGACGGGATT
B2: AGAGGUC (DNA:RNA)
RNA: B1 RNA with U25A, U26G, C29G, G30U, G31C
DNA 1: CAATCTGAATTCCGGTCTCCC
DNA 2: TGGTGGCTACGACGGGATT
B3: CCAGAUU (DNA:RNA)
RNA: B1 RNA with U25C, U26C, C29A, G30U, G31U
DNA 1: CAATCTGAATTCCGGTCTCCC
DNA 2: TGGTGGCTACGACGGGATT
B4: UUCCUGU (DNA:RNA)
RNA: B1 RNA with A27C, G28C, C29U, G31U
DNA 1: CAATCTGAATTCCGGTCTCCC
DNA 2: TGGTGGCTACGACGGGATT
B5: GGACAAA (DNA:RNA)
RNA: B1 RNA with U25G, U26G, G28C, C29A, G30A, G31A
DNA 1: CAATCTGAATTCCGGTCTCCC
DNA 2: TGGTGGCTACGACGGGATT
B6: CCCAACC (DNA:RNA)
RNA: GGGAGACCGGAAUUCAGAUUGUCCCCCAACCUUAAAUCCCGUCGUAGCCACCA
DNA 1: CAATCTGAATTCCGGTCTCCC
DNA 2: TGGTGGCTACGACGGGATT
B7: GCCACAA (DNA:RNA)
RNA: B6 RNA with C25G, A29C, C30A, C31A
DNA 1: CAATCTGAATTCCGGTCTCCC
DNA 2: TGGTGGCTACGACGGGATT
B8: UGUAAGU (DNA:RNA)
RNA: B6 RNA with C25U, C26G, C27U, C30G, C31U
DNA 1: CAATCTGAATTCCGGTCTCCC
DNA 2: TGGTGGCTACGACGGGATT
B9: UCAGUAU (DNA:RNA)
RNA: B1 RNA with U26C, C29U, G30A, G31U
DNA 1: CAATCTGAATTCCGGTCTCCC
DNA 2: TGGTGGCTACGACGGGATT
B10: AUUAGAG (DNA:RNA)
RNA: B1 RNA with U25A, A27U, G28A, C29G, G30A
DNA 1: CAATCTGAATTCCGGTCTCCC
DNA 2: TGGTGGCTACGACGGGATT
B11: CCAGAGU (DNA:RNA)
RNA: B6 RNA with C27A, A28G, C30G, C31U
DNA 1: CAATCTGAATTCCGGTCTCCC
DNA 2: TGGTGGCTACGACGGGATT
B12: GUGUAUA (DNA:RNA)
RNA: B6 RNA with C25G, C26U, C27G, A28U, C30U, C31A
DNA 1: CAATCTGAATTCCGGTCTCCC
DNA 2: TGGTGGCTACGACGGGATT
B13: GAGUUGU (DNA:RNA)
RNA: B1 RNA with U25G, U26A, A27G, G28U, C29U, G31U
DNA 1: CAATCTGAATTCCGGTCTCCC
DNA 2: TGGTGGCTACGACGGGATT
B14: GUUGUGU (DNA:RNA)
RNA: B1 RNA with U25G, A27U, C29U, G31U
DNA 1: CAATCTGAATTCCGGTCTCCC
DNA 2: TGGTGGCTACGACGGGATT
B15: GUUUGUG (DNA:RNA)
RNA: B1 RNA with U25G, A27U, G28U, C29G, G30U
DNA 1: CAATCTGAATTCCGGTCTCCC
DNA 2: TGGTGGCTACGACGGGATT
B16: GUCGUGU (DNA:RNA)
RNA: B1 RNA with U25G, A27C, C29U, G31U
DNA 1: CAATCTGAATTCCGGTCTCCC
DNA 2: TGGTGGCTACGACGGGATT
B17: UUGUGUA (DNA:RNA)
RNA: B1 RNA with A27G, G28U, C29G, G30U, G31A
DNA 1: CAATCTGAATTCCGGTCTCCC
DNA 2: TGGTGGCTACGACGGGATT
B18: GAGUUUG (DNA:RNA)
RNA: B1 RNA with U25G, U26A, A27G, G28U, C29U, G30U
DNA 1: CAATCTGAATTCCGGTCTCCC
DNA 2: TGGTGGCTACGACGGGATT
B19: GUCCGAG (DNA:RNA)
RNA: B1 RNA with U25G, A27C, G28C, C29G, G30A
DNA 1: CAATCTGAATTCCGGTCTCCC
DNA 2: TGGTGGCTACGACGGGATT
B20: GUGUCGU (DNA:RNA)
RNA: B1 RNA with U25G, A27G, G28U, G31U
DNA 1: CAATCTGAATTCCGGTCTCCC
DNA 2: TGGTGGCTACGACGGGATT
B21: GUGUGUA (DNA:RNA)
RNA: B1 RNA with U25G, A27G, G28U, C29G, G30U, G31A
DNA 1: CAATCTGAATTCCGGTCTCCC
DNA 2: TGGTGGCTACGACGGGATT
B22: GUGUUUG (DNA:RNA)
RNA: B1 RNA with U25G, A27G, G28U, C29U, G30U
DNA 1: CAATCTGAATTCCGGTCTCCC
DNA 2: TGGTGGCTACGACGGGATT
B23: CGUUUUG (DNA:RNA)
RNA: B6 RNA with C26G, C27U, A28U, A29U, C30U, C31G
DNA 1: CAATCTGAATTCCGGTCTCCC
DNA 2: TGGTGGCTACGACGGGATT

This test deals with T1, RBFOX1 RRM RbFoxmut (Fox-RRM*). Nature of the test: EMSA; HiTS-Eq, 1 nM pool, 10 min; buffer printed only for the single-RNA assays: 10 mM Tris pH 7.5, 150 mM NaCl, 3.4 mM EDTA, 0.001% NP-40, 30 C. The conditions noted are these: tags: His6 N-terminal (pET28a); label: 5' 32P. An outline of the steps:
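A pool of RNA with 7 randomized nucleotides, 5′-radiolabelled and with DNA-annealed flanks, was equilibrated at 1 nM for 10 min in 50 µL with purified RbFox RRM, wild type or mutant, across increasing protein concentrations. Free RNA was separated by 8% native PAGE, excised, reverse-transcribed, barcoded by PCR and sequenced. Relative association constants were obtained from read-count changes of each RNA species versus the control reaction and normalised to the cognate motif.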
(Mobility shift assays separate free from complexed probe on a gel.)
As for B1, the binding signal was 0.0965 KA relative to UGCAUGU.

For B2, the binding signal is 0.108 KA relative to UGCAUGU. Take B3: the binding signal is 0.0808 KA relative to UGCAUGU. Then B4, with 0.0952 KA relative to UGCAUGU; and B5, with 0.0761 KA relative to UGCAUGU.

For the molecule B6, the binding signal is 0.0535 KA relative to UGCAUGU. Consider B7, for which the binding signal was 0.0608 KA relative to UGCAUGU. Consider B8, for which the binding signal was 0.118 KA relative to UGCAUGU.

Take B9: the binding signal was 0.116 KA relative to UGCAUGU. As for B10, the binding signal is 0.146 KA relative to UGCAUGU. On to B11, for which the binding signal is 0.126 KA relative to UGCAUGU. Consider B12, for which the binding signal was 0.166 KA relative to UGCAUGU. Then B13, with 0.138 KA relative to UGCAUGU; and B14, with 0.224 KA relative to UGCAUGU; and B15, with 0.462 KA relative to UGCAUGU. The figure for B16 is 0.187 KA relative to UGCAUGU; for B17 it is 0.315 KA relative to UGCAUGU; for B18 it is 0.361 KA relative to UGCAUGU. Consider B19, for which the binding signal is 0.129 KA relative to UGCAUGU. For B20, the binding signal is 0.164 KA relative to UGCAUGU. The figure for B21 is 0.371 KA relative to UGCAUGU. In the case of B22, the binding signal is 0.68 KA relative to UGCAUGU. The figure for B23 is 0.133 KA relative to UGCAUGU.
